Data reported in PubChem BioAssay AID1159580 (chemical genetic matrix, 2015).
Hit rate of the full screen: of about 5,500 compounds, about 2,000 (36%) were called active. Roughly 18% stayed inconclusive and do not appear here. No stated cut-off is given here; in the data, active means normalized growth mostly below about 0.91 (no sharp cut-off); inconclusive means no clear call, values can overlap the other calls; inactive means mostly above about 0.92. This is one part of the list.

Test: chemical genetic growth profiling, strain panel (AID 1159580);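 further: tested at 20 µM; growth read once vehicle control cultures reached saturation at 30 °C; 1 = growth at the plate median or of vehicle wells; lower values mean less growth of the strain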
Settings: S. cerevisiae deletion strains, growth OD
[1] = locus YAL021C, strain ccr4, hits give low values
[2] = locus YAL026C, strain drs2, hits give low values
[3] = locus YAL030W, strain snc1, hits give low values
[4] = locus YBL061C, strain skt5, hits give low values
[5] = locus YBR009C, strain hhf1, hits give low values
[6] = locus YBR023C, strain chs3, hits give low values
[7] = locus YBR171W, strain sec66, hits give low values
[8] = locus YBR231C, strain swc5, hits give low values
[9] = locus YBR279W, strain paf1, hits give low values
[10] = locus YCL011C, strain gbp2, hits give low values
[11] = locus YCL016C, strain dcc1, hits give low values
[12] = locus YCL061C, strain MRC1, hits give low values
[13] = locus YCL069W, strain vba3, hits give low values
[14] = locus YCR088W, strain abp1, hits give low values
[15] = locus YDL005C, strain med2, hits give low values
[16] = locus YDL040C, strain nat1, hits give low values
[17] = locus YDR001C, strain nth1, hits give low values
[18] = locus YDR069C, strain doa4, hits give low values
[19] = locus YDR137W, strain rgp1, hits give low values
[20] = locus YDR159W, strain sac3, hits give low values
[21] = locus YDR297W, strain sur2, hits give low values
[22] = locus YDR334W, strain swr1, hits give low values
[23] = locus YDR335W, strain msn5, hits give low values
[24] = locus YDR392W, strain spt3, hits give low values
[25] = locus YEL003W, strain gim4, hits give low values
[26] = locus YEL037C, strain rad23, hits give low values
[27] = locus YEL061C, strain CIN8 (second series), hits give low values
[28] = locus YER015W, strain faa2, hits give low values
[29] = locus YER016W, strain bim1, hits give low values
[30] = locus YER111C, strain swi4, hits give low values
[31] = locus YER155C, strain BEM2 (second series), hits give low values
[32] = locus YFR010W, strain ubp6, hits give low values
[33] = locus YGL167C, strain pmr1, hits give low values
[34] = locus YGL173C, strain kem1, hits give low values
[35] = locus YGL227W, strain vid30, hits give low values
[36] = locus YGL240W, strain doc1, hits give low values
[37] = locus YGL253W, strain hxk2, hits give low values
[38] = locus YHR013C, strain ard1, hits give low values
[39] = locus YHR027C, strain rpn1, hits give low values
[40] = locus YHR030C, strain SLT2, hits give low values
[41] = locus YHR079C, strain IRE1, hits give low values
[42] = locus YHR142W, strain chs7, hits give low values
[43] = locus YJL092W, strain hpr5, hits give low values
[44] = locus YJL095W, strain BCK1 (second series), hits give low values
[45] = locus YJL095W, strain BCK1, hits give low values
[46] = locus YJL115W, strain asf1, hits give low values
[47] = locus YJL129C, strain trk1, hits give low values
[48] = locus YJL154C, strain vps35, hits give low values
[49] = locus YJL164C, strain tpk1, hits give low values
[50] = locus YJL166W, strain qcr8, hits give low values
[51] = locus YJL187C, strain SWE1, hits give low values
[52] = locus YJR066W, strain TOR1, hits give low values
[53] = locus YKL160W, strain elf1, hits give low values
[54] = locus YKR026C, strain gcn3, hits give low values
[55] = locus YKR091W, strain srl3, hits give low values
[56] = locus YLL001W, strain dnm1, hits give low values
[57] = locus YLL026W, hits give low values
[58] = locus YLL041C, strain sdh2, hits give low values
[59] = locus YLR027C, strain aat2, hits give low values
[60] = locus YLR113W, strain HOG1, hits give low values
[61] = locus YLR221C, strain rsa3, hits give low values
[62] = locus YLR258W, strain gsy2, hits give low values
[63] = locus YLR262C, strain YPT6 (second series), hits give low values
[64] = locus YLR320W, strain mms22, hits give low values
[65] = locus YLR342W, strain FKS1, hits give low values
[66] = locus YLR357W, strain rsc2, hits give low values
[67] = locus YLR370C, strain arc18, hits give low values
[68] = locus YLR384C, strain iki3, hits give low values
[69] = locus YML120C, strain ndi1, hits give low values
[70] = locus YMR058W, strain fet3, hits give low values
[71] = locus YMR125W, strain sto1, hits give low values
[72] = locus YMR129W, hits give low values
[73] = locus YMR205C, strain PFK2, hits give low values
[74] = locus YMR231W, strain pep5, hits give low values
[75] = locus YNL071W, strain lat1, hits give low values
[76] = locus YNL183C, strain NPR1, hits give low values
[77] = locus YNL209W, strain ssb2, hits give low values
[78] = locus YNL248C, strain rpa49, hits give low values
[79] = locus YNL322C, strain KRE1 (second series), hits give low values
[80] = locus YNR049C, strain mso1, hits give low values
[81] = locus YOR001W, strain rrp6, hits give low values
[82] = locus YOR070C, strain gyp1, hits give low values
[83] = locus YOR080W, strain dia2, hits give low values
[84] = locus YOR083W, strain WHI5, hits give low values
[85] = locus YOR106W, strain vam3, hits give low values
[86] = locus YOR231W, strain MKK1, hits give low values
[87] = locus YOR265W, strain rbl2, hits give low values
[88] = locus YOR270C, strain vph1, hits give low values
[89] = locus YOR290C, strain snf2, hits give low values
[90] = locus YPL051W, strain arl3, hits give low values
[91] = locus YPL078C, strain atp4, hits give low values
[92] = locus YPL106C, strain sse1, hits give low values
[93] = locus YPL240C, strain hsp82, hits give low values
[94] = locus YPL256C, strain CLN2, hits give low values

Measured: normalized growth

C=CCSSCC=C
inactive: [1] 1.02 | [2] 1.04 | [3] 1.03 | [4] 1.03 | [5] 1.03 | [6] 1.02 | [7] 1.04 | [8] 1.04 | [9] 1.02 | [10] 1.04 | [11] 1.03 | [12] 1.03 | [13] 1.03 | [14] 1.04 | [15] 1.05 | [16] 1.03 | [17] 1.04 | [18] 1.03 | [19] 1.07 | [20] 1.08 | locus YDR195W, strain ref2 1.04 | [21] 1.03 | [22] 1.03 | [23] 1.04 | [24] 0.901 | [25] 1.03 | [26] 1.03 | [27] 1.02 | [28] 1.03 | [29] 1.03 | [30] 1.06 | [31] 0.951 | [32] 1.05 | [33] 1.04 | [34] 1.05 | [35] 1.05 | [36] 1.05 | [37] 1.04 | [38] 1.02 | [39] 1.04 | [40] 0.858 | [42] 1.02 | [43] 1.04 | [44] 1.03 | [46] 1.04 | [47] 1.03 | [48] 1.02 | [49] 1.01 | [50] 1.03 | [51] 1.03 | [52] 0.879 | [53] 1.01 | [54] 1.03 | [55] 1.03 | [56] 1.01 | [57] 1.03 | [58] 1.03 | [59] 1.03 | [60] 0.881 | [61] 1.01 | [62] 1.03 | [63] 1.03 | [64] 1.05 | [65] 1.04 | [66] 0.974 | [67] 1.04 | [68] 1.03 | [69] 1.02 | [70] 1.03 | [71] 1.01 | [72] 1.04 | [73] 1.05 | [74] 1.03 | [75] 0.923 | [76] 0.864 | [77] 1.03 | [78] 0.96 | [79] 1.04 | [80] 1.03 | [81] 1.01 | [82] 1.02 | [83] 1.04 | [84] 0.998 | [85] 1.04 | [87] 1.03 | [88] 1.05 | [89] 0.975 | [90] 1 | [91] 1.01 | [92] 1.07 | [93] 1.03 | [94] 0.862
active: [41] 0.841 | [45] 0.822 | [86] 0.823

C=CCSSSCC=C
inactive: [1] 0.962 | [2] 0.97 | [3] 0.989 | [4] 1 | [5] 0.957 | [6] 0.986 | [7] 0.994 | [8] 0.974 | [9] 0.991 | [10] 0.984 | [11] 1 | [12] 0.98 | [13] 0.973 | [14] 0.984 | [15] 0.97 | [16] 0.987 | [17] 0.988 | [18] 0.965 | [19] 0.984 | [20] 0.937 | locus YDR195W, strain ref2 0.944 | [21] 0.989 | [22] 0.966 | [23] 0.986 | [24] 0.782 | [25] 0.98 | [26] 0.958 | [27] 0.979 | [28] 0.976 | [29] 0.992 | [30] 0.991 | [32] 0.956 | [33] 0.983 | [34] 0.988 | [35] 0.995 | [36] 0.944 | [37] 0.987 | [38] 0.937 | [39] 1 | [42] 0.981 | [43] 0.966 | [44] 0.991 | [46] 0.975 | [47] 0.958 | [48] 0.979 | [49] 0.974 | [50] 0.976 | [51] 0.984 | [53] 0.995 | [54] 0.978 | [55] 0.983 | [56] 0.994 | [57] 0.991 | [58] 0.982 | [59] 0.972 | [61] 0.992 | [62] 0.999 | [63] 0.995 | [64] 0.967 | [65] 0.98 | [66] 0.891 | [67] 0.978 | [68] 1.01 | [69] 0.974 | [70] 0.975 | [71] 0.946 | [72] 0.98 | [73] 0.967 | [74] 0.978 | [77] 0.992 | [79] 0.974 | [80] 0.98 | [81] 0.96 | [82] 0.992 | [83] 0.972 | [84] 1 | [85] 0.949 | [87] 0.984 | [88] 0.941 | [89] 0.964 | [90] 0.979 | [91] 0.988 | [92] 0.976 | [93] 0.995
active: [31] 0.765 | [75] 0.847 | [78] 0.877

C=CCSCC=C
inactive: [1] 0.972 | [2] 0.971 | [3] 0.962 | [4] 0.979 | [5] 0.981 | [6] 0.987 | [7] 0.965 | [8] 1.03 | [9] 0.992 | [10] 0.966 | [11] 0.975 | [12] 0.972 | [13] 0.98 | [14] 0.99 | [15] 0.985 | [16] 0.993 | [17] 0.96 | [18] 0.947 | [19] 0.971 | [20] 0.991 | locus YDR195W, strain ref2 0.961 | [21] 0.982 | [22] 0.935 | [23] 0.987 | [24] 0.916 | [25] 0.986 | [26] 0.972 | [27] 0.982 | [28] 0.958 | [29] 0.991 | [30] 0.966 | [31] 0.974 | [32] 0.953 | [33] 0.971 | [34] 0.941 | [35] 0.986 | [36] 0.981 | [37] 0.967 | [38] 0.957 | [39] 0.96 | [40] 1.03 | [41] 1.03 | [42] 0.934 | [43] 0.961 | [44] 0.996 | [45] 1.03 | [46] 0.938 | [47] 0.95 | [48] 0.978 | [49] 0.981 | [50] 0.977 | [51] 0.986 | [52] 0.931 | [53] 1 | [54] 0.989 | [55] 0.983 | [56] 0.966 | [57] 0.974 | [58] 0.975 | [59] 0.953 | [60] 1.02 | [61] 0.973 | [62] 0.989 | [63] 0.983 | [64] 0.995 | [65] 0.983 | [66] 0.963 | [67] 0.977 | [68] 0.99 | [69] 0.973 | [70] 0.97 | [71] 0.966 | [72] 0.979 | [73] 0.969 | [74] 0.98 | [75] 0.991 | [76] 0.94 | [77] 0.985 | [78] 0.98 | [79] 0.955 | [80] 0.964 | [81] 0.992 | [82] 0.976 | [83] 0.974 | [84] 0.989 | [85] 0.977 | [86] 1.02 | [87] 1.01 | [88] 0.945 | [89] 0.903 | [90] 0.991 | [91] 0.988 | [92] 0.943 | [93] 0.974 | [94] 1.03
